In PubChem BioAssay (NCATS):
Results filed as inconclusive are left out. The source made the active and inactive calls. Unless noted, the call rests on the fitted dose curve; in most records, active means well fitted curve in the direction sought with a large enough effect; inconclusive means small, poorly fitted or top-dose-only effect, or another doubt; inactive means no such curve, though single readings can be large; an effect the other way counts as inactive or inconclusive.

Tests used:
[1] = molecular target: Lysosomal acid glucosylceramidase (Homo sapiens) (UniProt P04062); test: Glucocerebrosidase-p2 (AID 348; in the data active means potency below about 10 µM; further: potency means the concentration at half of the fitted maximal effect); settings: purified GBA, blue fluorogenic substrate, 40 min
Method in brief: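 Normal human glucocerebrosidase (0.2 nM) with blue fluorogenic substrate (80 uM final) in citrate/phosphate pH 5.9 with 10mM sodium taurocholate, 0.01% tween-20; 40 min RT, NaOH/glycine stop; fluorescence Ex 365/Em 440; AC50 from a titration from 0.6 nM upwards.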

[2] = AP1 Signaling Pathway (AID 357; active means well fitted curve in either direction with a large enough effect, not every such curve was filed as active; further: on the % scale 0 is the no-effect control and ±100 the full control effect); settings: ME-180 (cervical carcinoma) AP-1-bla reporter, EGF-induced, beta-lactamase ratio, 5 h; at 7.69 µM (top of the series) unless noted
Method in brief: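 AP-1-bla ME-180 cells with beta-lactamase reporter under AP-1 response element, stimulated with EC50 EGF; compounds titrated, 5 hours at 37 degrees Celsius. CCF4 read at 460/530 nm ratio; positive and negative modulators judged by AC50.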

[3] = molecular target: Cytochrome P450 1A2 (Homo sapiens) (UniProt P05177); test: p450-cyp1a2 (AID 410; calls by dose curve; further: potency means the concentration at half of the fitted maximal effect)
Method in brief: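 Read-out is luminescence from luciferin produced by CYP1A2 demethylation of Luciferin-ME (100uM, at Km). Detection reagent stopped the 60 min NADPH-dependent reaction; signals were normalized to 57 uM furafylline.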

[4] = NFAT Signaling Pathway (AID 444; active means well fitted curve in either direction with a large enough effect, not every such curve was filed as active;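 further: carbachol stimulus at about its EC50 of 1 µM final; on the % scale 0 is the no-effect control and ±100 the full control effect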); settings: Jurkat NFAT-bla M1, carbachol, beta-lactamase ratio, 5 h; at 7.69 µM (top of the series) unless noted
Method in brief: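 Jurkat cells with NFAT-driven β-lactamase reporter and co-expressed M1 receptor, stimulated with carbachol (final 1 uM, ~EC50), compound titration, 5 h at 37 °C. CCF4 loaded 1 h at RT; 460/530 nm ratio gave %activity and AC50.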

[5] = Stat Signaling Pathway (AID 446; active means well fitted curve in either direction with a large enough effect, not every such curve was filed as active;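 further: ME-180 cervical cancer cells given 40 pM IL-6 alongside compound; SIE-controlled beta-lactamase reporter measured as 460/530 nm FRET emission ratio; on the % scale 0 is the no-effect control and ±100 the full control effect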)
Method in brief: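 Compound effects on IL-6-induced STAT reporter activity were measured in ME-180 cells. After overnight culture, cells were co-treated with 40 pM IL-6 for 5 hrs before beta-lactamase substrate loading at room temperature.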

[6] = molecular target: Glucocorticoid receptor (Homo sapiens) (UniProt P04150); test: GR-GFP Redistribution (AID 450;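 active means compounds whose dose series gives a full or clear partial fitted curve of increased nuclear translocation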; further: potency means the concentration at half of the fitted maximal effect); settings: U2OS GR-GFP nuclear translocation, laser cytometry, 2 h
[7] = molecular target: Glucocorticoid receptor (Homo sapiens) (UniProt P04150); test: GR-EFC Redistribution (AID 451; calls by dose curve; further: potency means the concentration at half of the fitted maximal effect); settings: CHO-K1 GR-EFC translocation, beta-gal luminescence, 2 h
Method in brief: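 CHO-K1 cells expressing nuclear EA and GR-ED fragments of b-gal; compounds titrated up to 46 uM final, 2 h at 37 C. GR nuclear translocation read as complemented b-gal luminescence after 1 h RT detection.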

[8] = molecular target: Mitogen-activated protein kinase 10 (Mus musculus) (UniProt Q61831); test: JNK3 AlphaScreen Assay (AID 530; active means well fitted curve in either direction with a large enough effect, not every such curve was filed as active;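 further: kinase came from lysate of stimulated human HepG2 cells; signal reports phosphorylation of biotinylated GST-cJun 1-79 at Ser73 with 10 µM ATP; on the % scale 0 is the no-effect control and ±100 the full control effect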)
Method in brief: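 HepG2 lysate (IL-1b/TNFa pre-activated) + biotin-GST-cJun 1-79 + anti-pSer73 cJun; cpd titration, 15 min RT; ATP 10 uM start; Tris pH 7.6, MgCl2, DTT, vanadate; beads in EDTA buffer; AlphaScreen.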

[9] = molecular target: Cytochrome P450 3A4 (Homo sapiens) (UniProt P08684); test: qHTS Assay for Activators of Cytochrome P450 3A4 (AID 885); further: nearly all actives have a fitted effect of over 65% in size
Method in brief: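 CYP3A4 activity: Luciferin-PPXE O-dealkylation, 25uM substrate, 200mM KPO4, RT throughout. Read-out is luciferase luminescence; higher values reflect activation.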

[10] = molecular target: Dual specificity protein kinase CLK4 (Homo sapiens) (UniProt Q9HAZ1); test: qHTS Assay for Inhibitors of CDC-like Kinase 4 (ADP-FP Assay) (AID 1795);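 further: recombinant human CLK4 phosphorylating RS repeat peptide at 1 µM ATP; on the % scale 0 is the no-effect control and ±100 the full control effect; nearly all actives have a fitted effect of over 60% in size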
Method in brief: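 Clk4 6.25 nM; RS peptide 100 uM; ATP 1 uM; 25 mM Tris pH 7.5, 10 mM MgCl2; 1 h reaction. ADP detected via antibody/orange tracer FP displacement; TG003 positive control.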

[11] = molecular target: Ubiquitin carboxyl-terminal hydrolase 1 (Homo sapiens) (UniProt O94782); test: Inhibitors of USP1/UAF1: Pilot qHTS (AID 504865);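 further: rhodamine fluorescence freed from ubiquitin-rhodamine substrate followed over time; top concentration of the series differs between compounds; on the % scale 0 is the no-effect control and ±100 the full control effect; nearly all actives have a fitted effect of over 35% in size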
Method in brief: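 In 50mM HEPES pH 7.8 containing 0.5mM EDTA, 1mM TCEP, 0.1 mg/ml BSA and 0.01% Tween-20, 1nM USP1/UAF1 is exposed to compound for 15 min, then Ub-Rho (150nM final) is added and fluorescence is read over time.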

[12] = HepG2 viability counterscreen (readout 2: ATP content) against the NCATS DSHEA and TCM libraries (AID 1794840); further: 0% is about no effect
Method in brief: (§1)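 Same wells read twice: first fluorescence from cleaved GF-AFC substrate (25 uM final, 30 min, 37C) for live-cell protease, then CellTiter-Glo luminescence after 30 min at room temperature for ATP. HepG2 cells were exposed ~24 h to substances.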

[13] = HepG2 viability counterscreen (readout 1: protease activity) against the NCATS DSHEA and TCM libraries (AID 1794841);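 further: cells exposed to compounds for about 24 h before the protease read; 0% is about no effect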
Method in brief: as §1

[14] = molecular target: Cytochrome P450 3A4 (Homo sapiens) (UniProt P08684); test: qHTS for inhibitors of CYP3A4 against the NCATS DSHEA and TCM libraries (AID 1919971);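 further: on the % scale 0 is the no-effect control and ±100 the full control effect; inhibition lowers luminescence from luciferin made by CYP3A4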
Method in brief: (§2)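 Isoform-specific enzyme and substrate levels; enzyme-free wells as background. Reaction: 1x NADPH regenerating system, 30-45 min, room temperature, shielded from light; luminescent detection reagent added, 30 min.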

[15] = molecular target: Cytochrome P450 2D6 (Homo sapiens) (UniProt P10635); test: qHTS for inhibitors of CYP2D6 against the NCATS DSHEA and TCM libraries (AID 1919972); further: on the % scale 0 is the no-effect control and ±100 the full control effect
Method in brief: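 qHTS, concentration–response format with most substances from 19.5 nM. CYP2D6 + pro-luciferin substrate, 15 min with compound, then 1x NADPH regen, 30–45 min RT dark. Glo detection 30 min, luminescence. Quinidine control.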

[16] = molecular target: Cytochrome P450 2C19 (Homo sapiens) (UniProt P33261); test: qHTS for inhibitors of CYP2C19 against the NCATS DSHEA and TCM libraries (AID 1919974)
Method in brief: as §2

[17] = KB-3-1 P-gp reporter qHTS against the NCATS DSHEA and TCM libraries (AID 1919975); further: 0% is about no effect
Method in brief: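 KB-3-1 parental line, 1536-well qHTS: cells seeded, ~4 h attachment, pintool compound addition, ~72 h at 37C, then CellTiter-Glo, 30 min RT, luminescence. Concentration-response format.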

[18] = molecular target: Cytochrome P450 1A2 (Homo sapiens) (UniProt P05177); test: qHTS for inhibitors of CYPIA2 against the NCATS DSHEA and TCM libraries (AID 1919976)
Method in brief: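 Furafylline served as the plate control. Compounds met CYP1A2 and pro-luciferin substrate 15 min before NADPH regeneration solution (1x) was added; after 30-45 min at RT, P450-Glo reagent was added for 30 min and luminescence was measured.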

[19] = qHTS Counterscreen for compound interference against the NCATS DSHEA and TCM libraries (AID 1919978); settings: firefly luciferase detection reagent interference, luminescence;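 further: compounds preincubated with 1 µM D-luciferin or buffer before detection reagent; % of control where 0% means no effect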
Method in brief: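 Compounds, titrated from 19.5 nM to 39.8 uM final, were pinned onto 1 uM D-luciferin or plain 100 mM potassium phosphate. After 15 min at room temperature, luciferin detection reagent was added for 30 min before the luminescence read.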

[20] = Dual reporter qHTS for agonist of Pregnane X Receptor (hPXR) against the NCATS DSHEA and TCM libraries: Fluorescence readout (AID 1920058); further: 0% is about no effect
Method in brief: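 In this qHTS counter-read, reporter-bearing HepG2 cells in charcoal-stripped serum received substances for approximately 24 h before viability was assessed fluorometrically with CellTiter-Fluor.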

[21] = molecular target: Nuclear receptor subfamily 1 group I member 2 (Homo sapiens) (UniProt O75469); test: Dual reporter qHTS for agonist of Pregnane X Receptor (hPXR) against the NCATS DSHEA and TCM libraries: Luminescence readout (AID 1920059); further: 0% is about no effect
Method in brief: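 hPXR-Luc HepG2 cells, 2000/well in 5% charcoal-stripped FBS medium, attached 5 h, then exposed 24 h at 37C to compounds. Viability by CellTiter-Fluor, then luciferase luminescence with ONE-Glo.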

[22] = molecular target: Nuclear receptor subfamily 1 group I member 2 (Homo sapiens) (UniProt O75469); test: Dual reporter qHTS for antagonist of Pregnane X Receptor (hPXR) against the NCATS DSHEA and TCM libraries: Luminescence Readout (AID 1920060);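 further: HepG2 cells carrying hPXR luciferase reporter stimulated with rifampicin at 2 µM; 0% is about no effect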
Method in brief: (§3)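 Antagonist mode: rifampicin 2 uM final co-added with compounds to hPXR-LucHepG2 cells for 24 h at 37C. Viability by CellTiter-Fluor, Ex/Em 405/540 nm, 1 h; reporter by ONE-Glo luminescence.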

[23] = Dual reporter qHTS for antagonist of Pregnane X Receptor (hPXR) against the NCATS DSHEA and TCM libraries: Fluorescence Readout (AID 1920061); further: 0% is about no effect
Method in brief: as §3

Nuclear receptor subfamily 1 group I member 2 (Homo sapiens), sequence (O75469 whole entry, looked up): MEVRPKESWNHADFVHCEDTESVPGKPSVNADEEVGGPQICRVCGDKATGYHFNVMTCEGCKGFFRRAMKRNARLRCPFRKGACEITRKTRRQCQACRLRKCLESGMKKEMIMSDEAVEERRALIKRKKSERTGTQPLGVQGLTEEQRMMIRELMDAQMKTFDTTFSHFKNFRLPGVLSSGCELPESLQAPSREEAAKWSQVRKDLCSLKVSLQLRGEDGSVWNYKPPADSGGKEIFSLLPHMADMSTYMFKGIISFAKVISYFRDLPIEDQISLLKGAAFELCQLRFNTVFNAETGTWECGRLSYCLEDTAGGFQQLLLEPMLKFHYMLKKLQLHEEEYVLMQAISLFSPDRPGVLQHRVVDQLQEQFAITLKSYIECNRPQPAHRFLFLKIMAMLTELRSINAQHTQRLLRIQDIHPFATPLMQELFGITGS
Glucocorticoid receptor (Homo sapiens), sequence (P04150 whole entry, looked up, the tested form may be a part): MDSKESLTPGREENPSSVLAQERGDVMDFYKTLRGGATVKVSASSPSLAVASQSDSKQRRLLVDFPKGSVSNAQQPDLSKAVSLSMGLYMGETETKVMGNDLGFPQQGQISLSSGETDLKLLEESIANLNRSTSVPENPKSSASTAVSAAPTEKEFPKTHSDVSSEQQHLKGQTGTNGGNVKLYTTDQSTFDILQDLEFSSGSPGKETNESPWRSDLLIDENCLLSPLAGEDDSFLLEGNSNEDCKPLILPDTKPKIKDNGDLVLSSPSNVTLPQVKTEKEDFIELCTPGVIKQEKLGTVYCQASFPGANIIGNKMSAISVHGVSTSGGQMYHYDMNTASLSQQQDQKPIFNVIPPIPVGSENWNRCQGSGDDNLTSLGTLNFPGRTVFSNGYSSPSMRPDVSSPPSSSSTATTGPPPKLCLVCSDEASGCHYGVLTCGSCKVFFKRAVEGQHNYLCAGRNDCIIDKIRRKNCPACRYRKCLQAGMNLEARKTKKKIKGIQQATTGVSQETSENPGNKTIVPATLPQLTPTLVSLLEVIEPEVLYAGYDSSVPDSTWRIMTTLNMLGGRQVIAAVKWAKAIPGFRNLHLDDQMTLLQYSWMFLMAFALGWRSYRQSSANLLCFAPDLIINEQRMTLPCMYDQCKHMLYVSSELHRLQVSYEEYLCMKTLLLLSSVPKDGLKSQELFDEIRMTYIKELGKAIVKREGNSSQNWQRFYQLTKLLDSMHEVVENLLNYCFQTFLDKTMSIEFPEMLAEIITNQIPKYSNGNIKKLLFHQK
Cytochrome P450 3A4 (Homo sapiens), sequence (P08684 whole entry, looked up, canonical isoform): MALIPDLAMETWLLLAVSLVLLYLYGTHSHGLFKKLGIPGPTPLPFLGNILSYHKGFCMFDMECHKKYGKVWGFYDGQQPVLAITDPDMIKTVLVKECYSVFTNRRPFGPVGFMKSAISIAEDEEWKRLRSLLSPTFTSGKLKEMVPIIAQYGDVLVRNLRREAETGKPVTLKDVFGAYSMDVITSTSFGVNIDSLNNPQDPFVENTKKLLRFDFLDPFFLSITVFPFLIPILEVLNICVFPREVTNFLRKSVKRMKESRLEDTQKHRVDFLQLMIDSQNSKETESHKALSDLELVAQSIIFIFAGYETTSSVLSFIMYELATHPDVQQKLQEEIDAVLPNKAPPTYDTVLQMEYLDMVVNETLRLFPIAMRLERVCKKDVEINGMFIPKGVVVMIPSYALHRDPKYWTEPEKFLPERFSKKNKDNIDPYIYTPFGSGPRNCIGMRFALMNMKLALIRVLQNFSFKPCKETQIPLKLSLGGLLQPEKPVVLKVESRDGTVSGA
Cytochrome P450 1A2 (Homo sapiens), sequence (P05177 whole entry, looked up): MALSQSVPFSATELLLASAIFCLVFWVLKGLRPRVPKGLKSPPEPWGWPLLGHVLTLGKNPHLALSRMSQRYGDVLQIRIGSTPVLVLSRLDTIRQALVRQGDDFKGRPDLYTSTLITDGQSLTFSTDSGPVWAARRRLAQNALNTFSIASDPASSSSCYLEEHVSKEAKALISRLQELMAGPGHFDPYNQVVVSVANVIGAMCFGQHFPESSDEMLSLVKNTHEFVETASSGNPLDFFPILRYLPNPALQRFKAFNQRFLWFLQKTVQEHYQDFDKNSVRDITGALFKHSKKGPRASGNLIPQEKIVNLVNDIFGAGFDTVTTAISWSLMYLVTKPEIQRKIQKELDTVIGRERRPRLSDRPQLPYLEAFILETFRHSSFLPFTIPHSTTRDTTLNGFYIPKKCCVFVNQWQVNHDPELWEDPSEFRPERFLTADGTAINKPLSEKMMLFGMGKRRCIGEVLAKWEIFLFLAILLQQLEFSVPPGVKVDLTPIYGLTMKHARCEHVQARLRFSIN
Lysosomal acid glucosylceramidase (Homo sapiens), sequence (P04062 whole entry, looked up): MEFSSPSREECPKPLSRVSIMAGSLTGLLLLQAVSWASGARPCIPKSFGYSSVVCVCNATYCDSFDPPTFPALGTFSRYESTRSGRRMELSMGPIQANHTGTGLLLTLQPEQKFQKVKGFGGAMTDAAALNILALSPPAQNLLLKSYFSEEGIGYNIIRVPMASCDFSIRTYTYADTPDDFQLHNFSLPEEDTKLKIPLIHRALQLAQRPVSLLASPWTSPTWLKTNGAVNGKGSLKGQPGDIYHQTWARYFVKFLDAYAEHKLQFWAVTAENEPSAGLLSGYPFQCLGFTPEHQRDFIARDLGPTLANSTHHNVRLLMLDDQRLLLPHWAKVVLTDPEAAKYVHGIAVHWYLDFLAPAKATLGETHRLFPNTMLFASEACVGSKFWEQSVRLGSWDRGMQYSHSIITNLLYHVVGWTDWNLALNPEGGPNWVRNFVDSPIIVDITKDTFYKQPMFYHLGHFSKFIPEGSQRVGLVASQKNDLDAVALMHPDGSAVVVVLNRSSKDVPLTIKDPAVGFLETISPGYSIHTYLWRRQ
Ubiquitin carboxyl-terminal hydrolase 1 (Homo sapiens), sequence (O94782 whole entry, looked up): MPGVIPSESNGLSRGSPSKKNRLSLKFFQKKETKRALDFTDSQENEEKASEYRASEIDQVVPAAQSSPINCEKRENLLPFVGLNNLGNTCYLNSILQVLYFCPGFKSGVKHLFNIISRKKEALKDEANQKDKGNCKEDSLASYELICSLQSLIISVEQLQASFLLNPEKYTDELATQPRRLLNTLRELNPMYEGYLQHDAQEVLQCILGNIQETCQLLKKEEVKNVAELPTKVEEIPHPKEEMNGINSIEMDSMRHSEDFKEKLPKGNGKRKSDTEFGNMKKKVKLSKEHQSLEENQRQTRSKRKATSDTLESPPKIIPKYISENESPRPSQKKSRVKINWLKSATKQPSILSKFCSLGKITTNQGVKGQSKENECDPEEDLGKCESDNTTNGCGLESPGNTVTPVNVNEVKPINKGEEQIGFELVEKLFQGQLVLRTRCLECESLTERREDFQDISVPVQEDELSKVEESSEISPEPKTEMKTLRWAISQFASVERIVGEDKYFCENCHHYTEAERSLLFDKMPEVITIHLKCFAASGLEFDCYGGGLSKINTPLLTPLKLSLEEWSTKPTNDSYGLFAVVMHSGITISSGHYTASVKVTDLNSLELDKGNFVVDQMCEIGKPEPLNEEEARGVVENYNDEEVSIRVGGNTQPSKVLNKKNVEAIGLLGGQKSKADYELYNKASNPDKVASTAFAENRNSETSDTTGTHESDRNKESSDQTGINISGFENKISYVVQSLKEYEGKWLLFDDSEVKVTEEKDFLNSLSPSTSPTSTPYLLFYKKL
Dual specificity protein kinase CLK4 (Homo sapiens), sequence (Q9HAZ1 whole entry, looked up): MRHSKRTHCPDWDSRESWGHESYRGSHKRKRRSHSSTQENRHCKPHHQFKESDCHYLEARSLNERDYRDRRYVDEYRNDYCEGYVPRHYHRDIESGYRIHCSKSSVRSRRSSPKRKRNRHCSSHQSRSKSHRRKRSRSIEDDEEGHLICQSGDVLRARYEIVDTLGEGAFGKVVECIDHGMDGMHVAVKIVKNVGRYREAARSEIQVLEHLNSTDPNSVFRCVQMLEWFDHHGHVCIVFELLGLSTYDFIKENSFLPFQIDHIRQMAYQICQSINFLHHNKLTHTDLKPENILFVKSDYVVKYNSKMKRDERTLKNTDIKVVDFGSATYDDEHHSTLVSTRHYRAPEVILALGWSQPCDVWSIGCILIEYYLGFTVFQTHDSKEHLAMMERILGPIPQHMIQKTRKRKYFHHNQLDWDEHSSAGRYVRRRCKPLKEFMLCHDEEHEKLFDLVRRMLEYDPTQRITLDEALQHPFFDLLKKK
Cytochrome P450 2C19 (Homo sapiens), sequence (P33261 whole entry, looked up): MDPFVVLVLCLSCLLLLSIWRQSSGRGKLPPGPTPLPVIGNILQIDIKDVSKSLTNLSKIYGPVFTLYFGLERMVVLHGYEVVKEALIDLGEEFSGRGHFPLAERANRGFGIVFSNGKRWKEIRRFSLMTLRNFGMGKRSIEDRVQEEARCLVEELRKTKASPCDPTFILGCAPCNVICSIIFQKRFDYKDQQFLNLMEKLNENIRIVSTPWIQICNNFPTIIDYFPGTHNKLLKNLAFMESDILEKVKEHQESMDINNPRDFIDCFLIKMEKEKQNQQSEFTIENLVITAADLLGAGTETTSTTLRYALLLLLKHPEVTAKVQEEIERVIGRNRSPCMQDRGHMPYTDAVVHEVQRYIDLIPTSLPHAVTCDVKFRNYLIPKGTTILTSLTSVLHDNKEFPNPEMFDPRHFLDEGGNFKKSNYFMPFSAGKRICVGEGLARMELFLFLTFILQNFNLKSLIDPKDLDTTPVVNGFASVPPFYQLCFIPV
Cytochrome P450 2D6 (Homo sapiens), sequence (P10635 whole entry, looked up): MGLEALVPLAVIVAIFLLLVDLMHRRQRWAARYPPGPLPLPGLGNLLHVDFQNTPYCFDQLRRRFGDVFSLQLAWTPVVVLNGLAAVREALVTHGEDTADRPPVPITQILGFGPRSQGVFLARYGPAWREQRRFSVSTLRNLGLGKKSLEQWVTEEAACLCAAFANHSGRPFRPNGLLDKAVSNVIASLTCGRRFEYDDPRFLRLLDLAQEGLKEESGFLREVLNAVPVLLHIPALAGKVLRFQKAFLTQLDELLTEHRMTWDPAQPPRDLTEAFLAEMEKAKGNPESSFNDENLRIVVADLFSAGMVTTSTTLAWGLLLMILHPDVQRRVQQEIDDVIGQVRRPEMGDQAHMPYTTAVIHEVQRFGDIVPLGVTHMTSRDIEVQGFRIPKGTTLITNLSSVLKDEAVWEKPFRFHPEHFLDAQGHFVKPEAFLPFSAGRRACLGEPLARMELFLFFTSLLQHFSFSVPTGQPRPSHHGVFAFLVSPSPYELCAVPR

COc1cccc(Cn2c(=O)cnc3cnc(N(C)C)nc32)c1
active: Potency [3] 6.31 µM
inactive: Potency [1] > 11.4 µM | activity change, negative = inhibition [2] -10.4% | activity change, negative = inhibition [4] -0.24% | outcome [5] | Potency [6] > 9.22 µM | Potency [7] > 46 µM | Potency [8] | outcome [9] | Potency [10] | Potency [11]

CCCCCC(=O)O
inactive: outcome [12] | outcome [13] | Potency [14] | Potency [15] | Potency [16] | outcome [17] | Potency [18] | max response [19] -1.64% | outcome [20] | Potency [21] | outcome [22] | outcome [23]
